# Reference: PubChem BioAssay AID492949 (National Center for Advancing Translational Sciences (NCATS), 2010)
# Inconclusive results are not listed. Entries that show only a call come without a potency. Active and inactive are the calls of the source. The call rests on the fitted dose curve; in most records, active means well fitted activation curve with a large enough effect; inconclusive means small, poorly fitted or top-dose-only effect; inactive means no such curve, though single readings can be large or run the other way.
# Target: Relaxin receptor 1 (Homo sapiens) (UniProt Q9HBX9)
# Experiment: qHTS Assay for Agonists of the Relaxin Receptor RXFP1: THP1 Hit Validation; further: nearly all actives have a fitted effect of over 60% in size
# Details: THP1-RXFP1 cells, cAMP TR-FRET, 30 min; series mostly up to 115 µM
# Text: The relaxin hormone is involved in the variety of biological functions in normal tissues and diseases. The role of relaxin is well-established in female reproduction and parturition, mammary gland and endometrial development, maintenance of myometrial quiescence during pregnancy. Relaxin signaling through its G protein-coupled receptor (GPCR) RXFP1 results in ECM remodeling through regulation of collagen deposition, cell invasiveness, proliferation and overall tissue homeostasis. […] Recombinant human relaxin (rhRlx) is currently being tested in clinical trials as a protective agent in congestive heart failure, in treating severe preeclampsia, and as an anti-fibrotic agent in systemic sclerosis.
# Upon relaxin binding RXFP1 activation leads to the activation of adenylate cyclase (AC) via Gs. cAMP will activate PKA, which phosphorylates many signaling proteins. Thus, detection of cAMP increase is an easy and reliable indication of relaxin receptor activation. To screen for agonists of the relaxin receptor, a THP1 cell line stably transfected with RXFP1 was used. RXFP1 activation was assayed by changes in cAMP levels as detected with a time-resolved fluorescence energy transfer (TR-FRET) cAMP detection kit.
# NIH Chemical Genomics Center [NCGC]
# NIH Molecular Libraries Probe Production Centers Network [MLPCN]
# Assay Submitter (PI): Alexander Agoulnik
# NCGC Assay Protocol Summary:
# This is a cell-based assay for cAMP second messenger response to screen for agonists of the RXFP1 receptor. The assay was conducted in the presence of a PDE4 inhibitor (Ro 20174). The cells were lysed and the cAMP levels were measured with a TR-FRET cAMP kit. Presence of cAMP in the cell lysate disrupts binding between the cryptate-labeled anti-cAMP and d2-labeled cAMP pair, leading to a decrease in the TR-FRET signal. Data were normalized to the controls for basal activity (buffer only) and 100% activity (29 nM porcine relaxin). The EC50 values were determined from concentration-response data modeled with the standard Hill equation
# 1536-well assay protocol for the THP1 RXFP1 cAMP assay:
# (1) Add 3 ul THP1 RXFP1 cell culture. 2000 cells/well in DMEM/F12, 10% FBS, 1x Pen/Strep (dispensed offline with MultiDrop Combi).
# (3) Add 23 nl compounds in DMSO solution. Final concentration was 0.5 - 58 uM.
# (4) Incubate 30 min at 37C, 5% CO2.
# (5) Add 1 ul cAMP-d2 in lysis buffer (HTRF cAMP HiRange kit, CisBio).
# (6) Add 1 ul anti-cAMP antibody-cryptate in lysis buffer (HTRF cAMP HiRange kit, CisBio).
# (7) Incubate 30 min at room temperature.
# (6) Detect the assay plate in a ViewLux plate reader (PerkinElmer) with Ex=320 nm, Em1=615 nm and Em2=665 nm.
# Keywords: relaxin, RXFP1, RXFP2, G-protein coupled receptor, cAMP, agonist, high throughput screening, MLSMR, MLSCN, NIH Roadmap, qHTS and NCGC
# Potency means the concentration at half of the fitted maximal effect.
# Sequence of Relaxin receptor 1 (Homo sapiens) (Q9HBX9 whole entry, looked up): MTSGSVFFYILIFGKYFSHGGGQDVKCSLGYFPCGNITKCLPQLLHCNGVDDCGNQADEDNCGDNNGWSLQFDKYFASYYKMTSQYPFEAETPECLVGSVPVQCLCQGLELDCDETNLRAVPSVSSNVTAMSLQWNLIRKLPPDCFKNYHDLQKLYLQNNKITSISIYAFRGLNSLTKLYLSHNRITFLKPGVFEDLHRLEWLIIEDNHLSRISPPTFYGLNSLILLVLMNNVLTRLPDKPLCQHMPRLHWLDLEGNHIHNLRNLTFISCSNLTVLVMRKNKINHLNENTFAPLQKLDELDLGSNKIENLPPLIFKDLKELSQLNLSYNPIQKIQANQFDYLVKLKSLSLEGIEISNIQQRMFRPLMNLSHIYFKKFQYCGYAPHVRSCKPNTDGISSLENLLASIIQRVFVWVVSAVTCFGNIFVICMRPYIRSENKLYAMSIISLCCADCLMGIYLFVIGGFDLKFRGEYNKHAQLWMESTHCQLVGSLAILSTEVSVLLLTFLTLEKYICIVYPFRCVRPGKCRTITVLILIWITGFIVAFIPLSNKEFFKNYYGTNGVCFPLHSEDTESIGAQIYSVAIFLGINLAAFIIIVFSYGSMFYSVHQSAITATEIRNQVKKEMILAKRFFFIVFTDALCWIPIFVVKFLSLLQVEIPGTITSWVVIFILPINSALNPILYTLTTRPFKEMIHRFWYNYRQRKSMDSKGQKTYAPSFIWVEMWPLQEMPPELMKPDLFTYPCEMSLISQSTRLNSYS
row,Structure (SMILES),Potency
1,COc1cccc(C(=O)CSc2nnc(-c3cc(OC)cc(OC)c3)o2)c1,12.3 µM (active)
2,O=C(Nc1ccccc1C(=O)NCc1ccccc1)c1ccco1,inactive
3,CN(Cc1ccccc1)C(=O)c1ccccc1NC(=O)c1ccco1,inactive
4,NS(=O)(=O)c1ccc(CCNC(=O)C2CCN(c3ncnc4c3nc3n4CCCCC3)CC2)cc1,27.5 µM (active)
5,O=C1/C(=C/c2ccc(O)c(O)c2)Oc2cc(O)ccc21,inactive
6,CC1CCN(S(=O)(=O)c2ccc3nc(N4CCN(c5ccccc5)CC4)ccc3c2)CC1,15.4 µM (active)
7,C=CCOc1c(Cl)cc(CNc2ccc(N(C)C)cc2)cc1OC,inactive
8,O=C(O)CSc1ccnc2cc(Cl)ccc12,21.8 µM (active)
9,CCN(CC)S(=O)(=O)c1ccc(N2CCOCC2)c(NC(=O)c2cccc(C#N)c2)c1,27.5 µM (active)
10,O=C(O)CCNc1ccc(NCCC(=O)O)c2c1C(=O)c1ccccc1C2=O,inactive
11,CCOP1(=O)OCC2OC(n3cnc4c(N)ncnc43)C(O)C2O1 (stereo not given),8.7 µM (active)
12,S=c1nc[nH]c2c1[nH]c1ccc(Cl)cc12,1.55 µM (active)
13,O=C(O)c1ccc(N=C2NC(=O)C(CO)(CO)S2)cc1,inactive
14,CC(NC(=O)c1ccccc1NC(=O)c1ccco1)C(=O)O (stereo not given),inactive
15,CN(C)CCCn1c(SCC(=O)Nc2nc(-c3cccc(Br)c3)cs2)nc2ccccc2c1=O,inactive
16,Cc1ccc(-c2ccc3nnc(SCC(=O)NCC4CCCO4)n3n2)cc1 (stereo not given),inactive
17,CCCN(CCC)S(=O)(=O)c1cc(CN2C(=O)c3cccnc3C2=O)ccc1OC,24.5 µM (active)
18,CCC(=O)Nc1ccc(-n2nnnc2SCC(=O)NNC(=O)c2ccco2)cc1,inactive
19,Cc1ccc(C(=O)Nc2ccccc2C(N)=O)o1,inactive
20,CC1CCCCN1C(=O)c1ccccc1NC(=O)c1ccco1 (stereo not given),inactive

row,Structure (SMILES),Potency
1,CN(C)c1ccc(NC(=O)C2C3C=CC(C3)C2C(=O)O)cc1 (stereo not given),inactive
2,Cc1cc(Br)c2nc3c(c(C(=O)O)c2c1)CCCCC3,3.08 µM (active)
3,O=c1c2ccccc2cnn1Cc1n[nH]c(=S)n1-c1ccc(F)c(Cl)c1,12.3 µM (active)
4,CN1C(=O)c2ccc(C(=O)Nc3ccc(Br)cn3)cc2C1=O,21.8 µM (active)
5,COC(=O)c1sc(N2C(=O)C(O)=C(C(=O)c3ccc(C)o3)C2c2ccc(F)cc2)nc1C (stereo not given),2.75 µM (active)
6,COc1ccc(C(C)=O)cc1Cn1cnc2c(cnn2C)c1=O,13.8 µM (active)
7,O=C(O)c1cc(-c2ccc(Br)s2)nc2ccccc12,3.08 µM (active)
8,CCN(CC)CCCCCC(=O)Nc1ccccc1C(=O)Nc1ccccc1,inactive
9,CCc1cc2c(=O)nc3n(c2s1)Cc1ccccc1/C3=C(/O)c1cccc([N+](=O)[O-])c1,0.87 µM (active)
10,C[C@H](Cc1ccccc1)Nc1ncnc2c1ncn2[C@@H]1O[C@H](CO)[C@@H](O)[C@H]1O,inactive
11,CC1(C(=O)Nc2nc3ccccc3s2)CC1(Br)Br (stereo not given),inactive
12,CC(C)n1c(SCC(=O)N2CCN(C(=O)c3ccco3)CC2)nc2c1c(=O)n(C)c(=O)n2C,6.9 µM (active)
13,O=C(Nc1ccccc1C(=O)NC1CCCCC1)c1ccco1,inactive
14,O=C(Nc1ccccc1C(=O)Nc1ccc(F)cc1)c1ccco1,inactive
15,Cc1cccc(NC(=O)c2ccccc2NC(=O)C2CCCCC2)c1C,inactive
16,CCN(c1ccccc1)S(=O)(=O)c1ccc(OC)c(NC(=O)C2CC(=O)N(Cc3ccccc3)C2)c1 (stereo not given),inactive
17,Cc1cc(C)n2nc(C(=O)Nc3ccc4c(c3)OCCO4)nc2n1,8.68 µM (active)
18,O=C(O)c1cc(-c2ccco2)nc2ccc(Br)cc12,19.4 µM (active)
19,Cc1ccccc1NC(=O)CNc1ccccc1C(=O)NCc1ccco1,inactive
20,Cc1cccn2c(=O)c(/C=C3\SC(=S)NC3=O)c(NCCCN3CCOCC3)nc12,4.88 µM (active)
